Hit rate of the full screen: of about 320,000 compounds, about 1,300 (0.41%) were called active.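 How the source made its calls: active means percent inhibition above the average of all tested compounds plus 3 SD, set per screening campaign (cut at about 16% in these data); inactive means the rest.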 Shown is part of a subset that was picked to be rich in actives.

Sequence of Insulin-degrading enzyme (Homo sapiens) (P14735 whole entry, looked up): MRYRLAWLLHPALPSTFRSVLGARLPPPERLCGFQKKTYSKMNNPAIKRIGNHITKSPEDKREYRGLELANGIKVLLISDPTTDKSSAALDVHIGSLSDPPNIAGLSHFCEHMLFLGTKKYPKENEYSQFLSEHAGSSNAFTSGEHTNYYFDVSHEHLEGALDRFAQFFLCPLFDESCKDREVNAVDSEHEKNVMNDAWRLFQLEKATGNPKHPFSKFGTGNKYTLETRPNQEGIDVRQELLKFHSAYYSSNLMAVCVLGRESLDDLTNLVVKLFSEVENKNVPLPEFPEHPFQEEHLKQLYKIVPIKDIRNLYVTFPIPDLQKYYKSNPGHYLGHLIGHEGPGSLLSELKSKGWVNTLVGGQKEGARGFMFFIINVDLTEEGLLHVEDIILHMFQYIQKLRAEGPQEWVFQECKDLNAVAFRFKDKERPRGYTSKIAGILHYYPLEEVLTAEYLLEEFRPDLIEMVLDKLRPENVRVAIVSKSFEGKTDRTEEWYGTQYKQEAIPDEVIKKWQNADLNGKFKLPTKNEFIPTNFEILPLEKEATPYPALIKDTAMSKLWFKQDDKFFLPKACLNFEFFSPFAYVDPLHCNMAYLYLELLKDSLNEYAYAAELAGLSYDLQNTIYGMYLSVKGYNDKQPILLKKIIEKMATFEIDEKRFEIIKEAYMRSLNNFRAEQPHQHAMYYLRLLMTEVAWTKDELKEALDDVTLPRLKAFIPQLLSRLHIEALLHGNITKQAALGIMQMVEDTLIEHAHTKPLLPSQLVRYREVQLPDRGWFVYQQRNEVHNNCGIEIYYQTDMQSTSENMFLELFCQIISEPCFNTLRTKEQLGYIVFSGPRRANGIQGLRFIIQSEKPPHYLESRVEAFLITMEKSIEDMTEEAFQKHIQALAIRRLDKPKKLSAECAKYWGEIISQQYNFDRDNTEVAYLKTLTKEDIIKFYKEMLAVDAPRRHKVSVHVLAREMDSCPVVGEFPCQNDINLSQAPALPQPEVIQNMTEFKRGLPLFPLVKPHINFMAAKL

The test has as its target Insulin-degrading enzyme (Homo sapiens) (UniProt P14735). Kind of test: human IDE inhibitors in live cells, primary screen, fluorescence polarization, HEK cells, FAbetaB substrate (AID 434962).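 Further: IDE supplied by intact live HEK cells; FP after avidin binding of uncleaved biotin substrate so inhibition keeps polarization high; 0% = DMSO wells and 100% = 60 µM reference IDE inhibitor Ii1.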 The conditions noted are these: FAbetaB cleavage, at 5.59 µM, active compounds read high.
On to `COc1ccc(N2CCN(Cc3ccc(Br)s3)CC2)cc1`, for which the inhibition is -4.53% (inactive).
Under `CCOC(=O)c1c(C)n(C)c2ccc(OC)c(NS(=O)(=O)CC)c12` stands -2.79% (inactive); under `O=C(Nc1ccc(Cl)c(Cl)c1)N1CC=C(c2ccccc2)CC1`, 19.1% (active); under `CN(C(=O)COC(=O)c1ccc(Br)o1)c1c(N)n(Cc2ccccc2)c(=O)[nH]c1=O`, 5.15% (inactive).
Under `Cc1cc(OCCCC(=O)NCCN2C(=O)S/C(=C\c3cccnc3)C2=O)ccc1Cl` stands 3.84% (inactive).
On to `C[n+]1ccc(/C=C/c2c[nH]c3ccccc23)cc1`, for which the inhibition is 23.9% (active).
The figure for `COc1ccc(NC(=O)CSc2nnc(C3CC3)n2C)cc1S(=O)(=O)N1CCCCC1` is 0.43% (inactive).
The figure for `C=CCn1c(SCCOc2ccc(OC)cc2)nnc1C(NC(=O)c1ccc(OC)cc1)C(C)C` (stereo unspecified) is 0.39% (inactive); for `N#C/C(=C(/O)COc1cccc2ccccc12)c1nc2ccccc2[nH]1` it is -1.21% (inactive); for `CC(C)(C)OC(=O)N[C@H](C(=O)OC(C)(C)C)c1ccc(Br)cc1` it is 2.45% (inactive).
Under `COc1ccc(OCCCn2cccc2/C=C2/C(=N)N3OC(C)=CC3=NC2=O)cc1` stands 1.48% (inactive); under `CCN(CC)C(=O)C(=O)Nc1cccc(Br)c1`, 1.91% (inactive).
Consider `C=CCN1C(=O)C2(OCCCO2)c2cccc(Cl)c21`, for which the inhibition is 1.02% (inactive).
Under `Cc1cccc(-n2c(Cc3cc(=O)[nH]c(=O)[nH]3)nnc2SC(C)C)c1` stands 6.03% (inactive); under `COc1ccccc1N(C)C(=O)c1cc(S(=O)(=O)N2CCc3ccccc32)cn1C`, -0.28% (inactive).
Under `Cc1cc([N+](=O)[O-])c(N2CCC[C@@H]2C(=O)O)c([N+](=O)[O-])c1` stands 3.34% (inactive); under `Cc1cccc(-n2c(Cc3cc(=O)[nH]c(=O)[nH]3)nnc2SCC(=O)Nc2cccc(C(F)(F)F)c2)c1`, 18.2% (active).
Under `CN(C)Cc1ccc(F)cc1Sc1cc(Cl)ccc1Cl` stands 7.05% (inactive); under `Cc1cc(C(=O)NCCc2ccc(Cl)cc2)c(C)o1`, -1.15% (inactive).
In the case of `N#CC1=C(N)Oc2c(ccc3cccnc23)C1c1ccncc1` (stereo unspecified), the inhibition was 0.4% (inactive).
The figure for `Cc1cc2c(=O)n(C)c(SCC(=O)c3cc4ccccc4o3)nc2s1` is 1.59% (inactive).
The figure for `CCN(CC(=O)NCc1ccc(F)cc1)S(=O)(=O)c1ccc(Cl)s1` is 7.4% (inactive).
Consider `CC(=O)c1cc(NC(=O)c2ccccc2)c(=O)oc1/C=C/N(C)C`, for which the inhibition was 16.3% (active).
As for `Cc1ccc(C(=O)c2ccc(N3CCN(C)CC3)c([N+](=O)[O-])c2)cc1`, the inhibition was -2.73% (inactive).
The figure for `CS(=O)(=O)N(Cc1ccccc1)c1ccc(C(=O)NN=C2CCCCCC2)cc1` is 18.7% (active); for `CC(=O)CC(CC(=O)NC1CCCCC1)c1ccccc1` (stereo unspecified) it is -6.38% (inactive).
For the compound `O=C(/C=C/c1ccc2c(c1)OCCO2)c1ccc(O)cc1`, the inhibition is -0.89% (inactive).
As to `N#CC1=C(N)Oc2c(sc3ccccc23)C1c1ccco1` (stereo unspecified), the inhibition was 37.7% (active).
The figure for `CC(C)(C)C(=O)Nc1c(Br)c(C2CC2)nn1-c1ccccc1` is 0.92% (inactive).
As for `O=S1(=O)CC(NCc2ccccc2)C(Nc2ccc(Cl)cc2)C1` (stereo unspecified), the inhibition is 0.58% (inactive).
The figure for `CCOC(=O)CC1C(=O)NCCN1c1nc2c(C)cccn2c(=O)c1/C=C1\SC(=S)N(C(C)CC)C1=O` (stereo unspecified) is 114% (active); for `Oc1ccc(N=Cc2sc3ccccc3c2Cl)cc1` it is 0.23% (inactive); for `COc1cccc(OC)c1C(=O)Nc1sc2c(c1C(N)=O)CCCC2` it is 0.41% (inactive).
Turning to `COCCNC(=O)/C(C#N)=C/c1cccc(OCc2ccccc2)c1`, the inhibition is 3.27% (inactive).
Under `CCCc1cc(=O)oc2c(C)c(OCC(=O)N3CCC(C(=O)O)CC3)ccc12` stands 0.15% (inactive).
The figure for `CCOC(=O)C(CC)/C(C)=N\NC(=O)c1cccc(C)c1` (stereo unspecified) is -1% (inactive).
Under `O=C(NC1CCCC1)C(=O)c1c[nH]c2ccccc12` stands 3.35% (inactive); under `COc1ccc(NS(=O)(=O)c2ccc(NC(=O)C(C)(C(F)(F)F)C(F)(F)F)cc2)nn1`, 6.58% (inactive).
`FC(F)(F)Oc1ccc(-c2cn3cccnc3n2)cc1`: the inhibition is 6.48% (inactive).
Under `Cc1cc(Cl)ccc1OCCCC(=O)Nc1cccc(-n2cnnn2)c1` stands 6.2% (inactive); under `Oc1ccc(-c2onc3ccc(Cl)cc23)cc1`, 43.5% (active); under `COc1ccc(CCNC(=O)CC2SC(=Nc3cc(C)cc(C)c3)NC2=O)cc1OC` (stereo unspecified), 2.28% (inactive).
Under `Cc1noc(C)c1S(=O)(=O)N(C)Cc1ccccc1` stands 1.11% (inactive); under `COc1ccc(/C=C(\NC(=O)c2ccccc2)C(=O)NCCN2CCOCC2)cc1OC`, 0.14% (inactive).
For `CCCC1CCC(=NNC(=S)NCCc2ccccc2)CC1` (stereo unspecified), the inhibition is 1.89% (inactive).
The figure for `Cn1cccc1C(=O)NNC(=O)COc1ccc(Br)cc1` is 2.25% (inactive); for `O=C(/C=C/c1ccccc1)Oc1coc(CSc2ncccn2)cc1=O` it is 4.39% (inactive).
The figure for `C=CCOc1ccccc1NC(=O)CN1C(=O)CNC1=O` is -0.94% (inactive); for `COc1cc(NS(=O)(=O)c2ccc(NC(=S)NC(=O)c3ccc(Br)cc3)cc2)ncn1` it is -2.01% (inactive); for `NC(=O)c1c(Nc2nc3c(F)cccc3s2)sc2c1CCCC2` it is 24.3% (active).
With `O=C(N/N=C/c1ccc(OC(=O)c2ccccc2Cl)cc1)c1ccc(O)cc1`, the inhibition was 17.1% (active).
The figure for `CCN(CCCNC(=O)c1ccc2c(c1)NC(=O)CN2C)c1cccc(C)c1` is 2.85% (inactive); for `Cc1ccccc1CSc1nnc(-c2ccccc2)c(=O)[nH]1` it is 0.38% (inactive); for `O=Cc1c(Nc2ccccc2Cl)nc2ccccn2c1=O` it is -3.69% (inactive).
The figure for `O=C(Nc1ccc(Sc2ccc(Br)cc2)cc1)c1ccco1` is 17.8% (active).
In the case of `Cc1nc2ccccc2c(=O)n1NC(=O)c1ccccc1`, the inhibition is 7.25% (inactive).

Values taken from PubChem BioAssay AID434962 (The Scripps Research Institute Molecular Screening Center, 2010).
